Screening results deposited in PubChem BioAssay by several laboratories.
LMP1 NFkB inh: EBV LMP1-driven NF-kappaB luciferase reporter inhibitors, primary screen, cell-based, luminescence, single point; actives 0.69% (n = 350,000); LMP1-induced NF-kappaB luciferase reporter cells; inhibition, % at 12.5 µM; AID 504558, 2011; in the data active means inhibition above about 41%; inconclusive means no clear call, values can overlap the other calls;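 further: 0% = neutral control wells and 100% = reference inhibitor control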
HSP90 inh: HSP90 inhibitors, primary screen, cell lysate, luminescence. Heat shock protein HSP 90 (rabbit reticulocyte lysate; luciferase refolding). Rabbit reticulocyte lysate, luciferase refolding luminescence, 3 h. inhibition, % at 5.6 µM. actives 0.91% (n = 290,000);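 active means inhibition above the screen-wide mean plus 3 SD, computed separately per campaign, cut at about 16% in these data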;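 further: 0% = DMSO wells and 100% = 60 µM geldanamycin wells; inhibitors lower the luminescence because luciferase stays unfolded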
aDG glyco up: activators of alpha-DG glycosylation, primary screen, uHTS, Pro5-aDG cells, AlphaScreen | alpha-DG glycosylation AlphaScreen (IIH6); 0% Pro5, 100% B10-LARGE cell signal | actives 0.22% (n = 360,000) | AID 624168, 2012 | activation, % at 10 µM;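 active means activation of at least 8% versus controls, or a plate z-score of at least 8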;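 further: Pro5 are CHO cells carrying HIG-tagged alpha-DG that lacks glycosylation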
LGR2 inh: inhibitors of bursicon-induced LGR2 CRE-luciferase signal, primary screen, cell-based, HEK293, CRE-luciferase reporter, bursicon stimulation; inhibition, % at 9.99 µM; actives 0.35% (n = 380,000); bursicon-stimulated, 4 h; Drosophila bursicon receptor LGR2 (rickets);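 active means drop in luminescence signal, shown as inhibition above about 50% in the replicate tests, limit read from the data, passing the limit was not always enough; inconclusive means probably only some replicates passing the limit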;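 further: agonist challenge used bursicon conditioned medium at about half maximal strength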
TROY NFkB inh: inhibitors of TROY-driven NF-kB signaling, primary screen, Q293 LMP1-TROYcd cells, NF-kB luciferase, uHTS; actives 0.98% (n = 360,000); Q293 LMP1-TROYcd NF-kB luciferase reporter, 4 h; AID 1347056, 2019; inhibition, % at 10 µM;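 active means compounds whose plate-normalised and pattern-corrected inhibition of the luciferase reporter signal at the single screening dose is 50% or more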
TWEAK Fn14 block: inhibitors of TWEAK-Fn14 signaling, primary screen, luciferase reporter cells, uHTS. TWEAK-stimulated Fn14 reporter cells, luciferase luminescence, 8 h. inhibition, % at 10 µM. actives 2% (n = 360,000). AID 1159606, 2016; in the data active means inhibition above about 50%
* hit, by the source's call. Shown are actives, neighbours in structure and some others; about 2.6% of the full set was active somewhere.

CCC(=O)N1[C@@H]2Cn3c(cccc3=O)[C@H]1[C@@H](C(=O)NC1Cc3ccccc3C1)[C@@H]2CO was read as LGR2 inh 2.
Screening C[C@@H]1CN([C@H](C)CO)C(=O)c2cc(N(C)C)ccc2O[C@@H](C)CCCCO[C@H]1CN(C)C(=O)CCC(F)(F)F returned LGR2 inh -6.
For COc1ccccc1-c1nnc(SC(C(=O)c2c[nH]c3ccccc23)c2ccccc2)n1C (stereo not drawn) the results were LMP1 NFkB inh -6, HSP90 inh 2, aDG glyco up 0, LGR2 inh 19, TROY NFkB inh 34 and TWEAK Fn14 block 43.
For O=C(Nc1cc(Cl)cc(Cl)c1)c1cccc(OC(F)F)c1 the results were LMP1 NFkB inh 3, HSP90 inh 0, aDG glyco up 2, LGR2 inh -2, TROY NFkB inh 39 and TWEAK Fn14 block 60*.
`NNC(=O)c1ccc(N2CCc3ccccc32)c([N+](=O)[O-])c1` gave LMP1 NFkB inh -4, HSP90 inh 5, aDG glyco up -1, LGR2 inh 14, TROY NFkB inh 9 and TWEAK Fn14 block -11.
Screening CCC(C)c1ccc(S(=O)(=O)N2CCN(C(=O)COc3ccc4c(C)cc(=O)oc4c3)CC2)cc1 (stereo not drawn) returned LMP1 NFkB inh -7, HSP90 inh 1, aDG glyco up 0 and TWEAK Fn14 block 58*.
COc1ccccc1C(=O)Oc1cc(N)n(S(=O)(=O)c2ccc(C)cc2)n1 was read as LMP1 NFkB inh -1, HSP90 inh 1, aDG glyco up 1, TROY NFkB inh 26 and TWEAK Fn14 block -1.
COc1ccc(C2NC(=O)NC(C)=C2C(=O)OC2CCCC(C)C2)cc1 (stereo not drawn) was read as LMP1 NFkB inh 11, HSP90 inh -5, aDG glyco up 0, LGR2 inh 18, TROY NFkB inh 44 and TWEAK Fn14 block 73*.
`COc1ccccc1C(=O)NNC(=O)c1ccc(O)cc1` gave LMP1 NFkB inh -7, aDG glyco up 0, LGR2 inh 0, TROY NFkB inh -19 and TWEAK Fn14 block 6.
`Cc1cccc(-c2cc(NC=O)c3ncc(-c4cccc(C(=O)N(C)C)c4)n3c2)c1` gave aDG glyco up 0, LGR2 inh -6, TROY NFkB inh 5 and TWEAK Fn14 block 16.
Screening Cc1ccc(/C=C2\SC(=S)N(CCCC(=O)Nc3ccc(O)cc3)C2=O)cc1 returned LMP1 NFkB inh 39, HSP90 inh 10, aDG glyco up 0, LGR2 inh -18, TROY NFkB inh -53 and TWEAK Fn14 block 8.
`CCCNC(=O)N1[C@H](C#N)[C@H](c2ccccc2-c2ccc(F)cc2)[C@@H]1CO` gave LGR2 inh -4.
Screening CN(C)c1ccnc2sc(C(N)=O)c(N)c12 returned LMP1 NFkB inh 56*, HSP90 inh 10, aDG glyco up 0, LGR2 inh 34, TROY NFkB inh -21 and TWEAK Fn14 block 29.
`CC(C)C(Cl)=NOC(=O)Nc1ccc(F)cc1` gave LMP1 NFkB inh 5, aDG glyco up 0, LGR2 inh 47, TROY NFkB inh -8 and TWEAK Fn14 block 51*.
Screening COc1ccc(-c2cc(N)n(S(=O)(=O)c3c(F)c(F)c(F)c(F)c3F)n2)cc1OC returned LMP1 NFkB inh 16, HSP90 inh -2, aDG glyco up 0, LGR2 inh -15, TROY NFkB inh 9 and TWEAK Fn14 block 51*.
`COc1cccc(CN(C)C(=O)CNC(=O)c2ccc(-c3ccccc3)cc2)c1OC` gave LMP1 NFkB inh 23, HSP90 inh 0, aDG glyco up 0, LGR2 inh 5, TROY NFkB inh 36 and TWEAK Fn14 block 51*.
`COCC#Cc1ccc([C@@H]2[C@H]3CN(C(=O)Nc4cc(F)ccc4F)CCCCN3[C@H]2CO)cc1` gave LGR2 inh -11.
For CNC(=S)Nc1ccc2nc(C)c(C)nc2c1 the results were LMP1 NFkB inh 50*, HSP90 inh 2, aDG glyco up 0, TROY NFkB inh 10 and TWEAK Fn14 block 30.
CCCCOc1ccc(/C=C/C(=O)OCC(=O)N2CC(=O)Nc3ccccc32)cc1OCC was read as LMP1 NFkB inh 11, HSP90 inh 9, aDG glyco up 0, LGR2 inh 19, TROY NFkB inh 43 and TWEAK Fn14 block 68*.
For O=C(CN1CCOCC1)NCC[C@H]1CC[C@H](NC(=O)Nc2ccc(C(F)(F)F)cc2)[C@H](CO)O1 the results were LGR2 inh 5.
`CCCCCC(=O)NC(=S)Nc1ccc(Br)cc1C` gave LMP1 NFkB inh 44*, HSP90 inh -2, aDG glyco up 0, TROY NFkB inh -25 and TWEAK Fn14 block 1.
O=C(O)c1ccc(N=Nc2c(O)[nH]c3ccccc23)cc1 was read as LMP1 NFkB inh 0, HSP90 inh 41*, aDG glyco up 0, LGR2 inh 31, TROY NFkB inh 28 and TWEAK Fn14 block 90*.
Screening CC(C)OCCCn1c(NN)nc2ccccc2c1=O returned LMP1 NFkB inh 0, HSP90 inh -5, aDG glyco up 1, LGR2 inh -19, TROY NFkB inh -9 and TWEAK Fn14 block -12.
For COc1ccc2c3c([nH]c2c1)[C@H](CO)N(C(=O)Nc1ccc(F)cc1)CC31CCN(CC2CC2)CC1 the results were LGR2 inh -2.
COc1ccc2c3c(n(C)c2c1)[C@@H](CO)N(C(=O)CC1CC1)CC31CCN(C(=O)C2CC2)CC1 was read as LGR2 inh 10.
Cc1ccc(NC(=O)Nc2nnc(-c3ccncc3)s2)cc1C was read as LMP1 NFkB inh 15, HSP90 inh -5, aDG glyco up 0, LGR2 inh inconclusive, TROY NFkB inh 36 and TWEAK Fn14 block 82*.
For Cc1c(C(=O)Oc2cccc3ccccc23)cnn1-c1ccccc1 the results were LMP1 NFkB inh 5, HSP90 inh 10, aDG glyco up 0, LGR2 inh -13, TROY NFkB inh 82* and TWEAK Fn14 block 73*.
Screening Cc1cccc(C(=O)Nc2ccc3c(c2)nc(C)n3C)c1 returned LMP1 NFkB inh 12, HSP90 inh 8, aDG glyco up 0, LGR2 inh 10, TROY NFkB inh 19 and TWEAK Fn14 block 59*.
